Measurements from PubChem BioAssay (NCI).
Values joined by “and” are separate entries in the source; they are usually repeats but may differ in a detail not shown here. Identical values can stand only once. The panel holds about 83,000 compounds, 20% with a hit somewhere; the sample as a whole holds those more often.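 The test compound was applied at a single concentration to cells in 96-well plates for 48 hours, and percent growth was recorded.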 Active and inactive are the calls of the source. The calls were made as follows: active = growth percent below 10; inactive = the rest.

Legend:
Experiment in all cases: NCI-60 one-dose screen, 48 h (100 = growth as untreated, 0 = no growth, -100 = all killed)
Settings in all cases: 10 µM unless noted
BT-549 breast = tested on: BT-549 breast
MDA-MB-435 melanoma = tested on: MDA-MB-435 melanoma
MCF7 breast = tested on: MCF7 breast
HCT-116 colon = tested on: HCT-116 colon
HCC-2998 colon = tested on: HCC-2998 colon
KM12 colon = tested on: KM12 colon
SW-620 colon = tested on: SW-620 colon

| Structure (SMILES) | growth (BT-549 breast) | growth (MDA-MB-435 melanoma) | growth (MCF7 breast) | growth (HCT-116 colon) | growth (HCC-2998 colon) | growth (KM12 colon) | growth (SW-620 colon) |
| --- | --- | --- | --- | --- | --- | --- | --- |
| COc1cc(Nc2nc3ccccc3nc2NS(=O)(=O)c2ccc(NC(=O)c3ccc(C)c(OC)c3)cc2)cc(OC)c1 | 39.6% (inactive) and -6.94% (active) | 68.3% (inactive) and 3.11% (active) | 36.6% (inactive) and 5.28% (active) | 69.9% (inactive) and 18.2% (inactive) | 68.5% (inactive) | 54% (inactive) and 13.9% (inactive) |  |
| Cc1ccc(NCSc2ccc(Cl)cc2)cc1 | 44.9% (inactive) and 66% (inactive) | 63.8% (inactive) and 65.7% (inactive) | 86.9% (inactive) and 80.7% (inactive) | 85% (inactive) and 91% (inactive) | 92.4% (inactive) and 94.9% (inactive) | 61.4% (inactive) and 66.5% (inactive) |  |
| C[C@@H]1C[C@@H]2OC(=O)[C@]3(C)[C@H]2[C@@H](OC3(C)O)[C@]2(C)C(=O)C=C[C@@H]12 (stereo not given in full) |  |  | -67.1% [100 µM] (active) and -81.7% [100 µM] (active) |  |  |  |  |
| Cn1c(=O)c2[nH]c(CCCCCCCCc3nc4ccccc4[nH]3)nc2n(C)c1=O | 46.1% (inactive) and 54.1% (inactive) | 37% (inactive) and 52.2% (inactive) | 45.2% (inactive) and 50.7% (inactive) | 40.9% (inactive) and 56% (inactive) | 59.2% (inactive) and 86.5% (inactive) | 83.6% (inactive) and 91.1% (inactive) |  |
| CNc1nc2c(C)ccc3[nH]c(N(C)C)nc3c-2n1 |  |  | 8.99% [100 µM] (active) and 1.25% [100 µM] (active) |  |  |  |  |
| O[C@H]1[C@H](O)[C@@H](Cn2nnc(-c3ccccc3)c2-c2ccccc2)OCO[C@@H]1Cn1nnc(-c2ccccc2)c1-c1ccccc1 |  |  | -62.6% [100 µM] (active) |  |  |  |  |
| COc1c2c(c3c(c1OC)c(=O)c1ccccc1n3C)OCO2 |  |  | 81.3% [100 µM] (inactive) |  |  |  |  |
| CC(=O)C(/C=N/C(N)=O)=C(/C)O | 101% (inactive) | 103% (inactive) | 106% (inactive) | 105% (inactive) | 106% (inactive) | 111% (inactive) |  |
| COc1ccccc1-c1n[nH]c(-c2ccccc2O)n1 |  |  | 61.5% [100 µM] (inactive) and 21.6% [100 µM] (inactive) |  |  |  |  |
| COc1cc2c(cc1-c1coc3cc(O)ccc3c1=O)OCO2 |  |  | 67.5% [100 µM] (inactive) and 58.5% [100 µM] (inactive) |  |  |  |  |
| C1CCCCNCCC1 | 114% (inactive) | 94.6% (inactive) | 101% (inactive) | 107% (inactive) | 112% (inactive) | 115% (inactive) |  |
| CC1(c2ccc3ccccc3c2)CCC(=O)O1 (stereo not given) | 104% (inactive) | 106% (inactive) | 106% (inactive) | 111% (inactive) | 109% (inactive) | 106% (inactive) | 108% (inactive) |
| CC(C)=CC(O)C/C(C)=C/CC/C(C)=C/CCC1(C)C(CCCO)/C(=C(/C)C=O)CCC1(C)O (stereo not given) |  |  | -22.6% [100 µM] (active) and -6.67% [100 µM] (active) |  |  |  |  |
| O=C(Nc1ccc(Cl)cc1)c1cc2ccccc2cc1O | 23.3% (inactive) | 39.2% (inactive) and 25.9% (inactive) | 12% (inactive) and -0.605% (active) | 18.9% (inactive) and -44.3% (active) |  | 8.59% (active) and 2.94% (active) | 13.3% (inactive) and 5.94% (active) |
| c1ccc(N(c2ccccc2)c2ccccc2)cc1 | 106% (inactive) | 104% (inactive) | 117% (inactive) | 99.6% (inactive) | 111% (inactive) | 105% (inactive) | 103% (inactive) |
| CC1CCCC(=O)O1 (stereo not given) | 104% (inactive) and 105% (inactive) | 97.2% (inactive) and 107% (inactive) | 96.3% (inactive) and 101% (inactive) | 105% (inactive) and 94.6% (inactive) | 98.3% (inactive) | 97.7% (inactive) and 106% (inactive) |  |
| O=C(O)c1n[nH]nc1Cl |  |  | 94.1% [100 µM] (inactive) and 80.7% [100 µM] (inactive) |  |  |  |  |
| Nc1ccc(N=Nc2ccc(S(=O)(=O)O)cc2)cc1S(=O)(=O)O | 120% (inactive) and 148% (inactive) | 108% (inactive) and 101% (inactive) | 104% (inactive) and 92.8% (inactive) | 90.2% (inactive) and 114% (inactive) | 105% (inactive) and 94.5% (inactive) | 96.1% (inactive) and 105% (inactive) | 115% (inactive) and 97.8% (inactive) |
| O=C(CCl)c1ccc2c(c1)Nc1ccccc1S2 | 74% (inactive) and 76.1% (inactive) | 100% (inactive) and 88.9% (inactive) | 85.5% (inactive) and -32.4% (active) | 69.1% (inactive) and 64.3% (inactive) | 83.3% (inactive) | 104% (inactive) and 102% (inactive) |  |
| CN1CCN(Cc2occc(=O)c2O)CCN(C)CCN(Cc2occc(=O)c2O)CC1 | 97.1% (inactive) and 84% (inactive) | 108% (inactive) and 47.3% (inactive) | 91.6% (inactive) and 24.9% (inactive) | 100% (inactive) and 10.6% (inactive) | 112% (inactive) and 47.5% (inactive) | 109% (inactive) and 28.9% (inactive) |  |
| CNC(=O)c1cccnc1 | 101% (inactive) | 105% (inactive) | 105% (inactive) | 103% (inactive) | 110% (inactive) | 110% (inactive) | 106% (inactive) |
